Sampled rows, rich in hits. Any-hit rate of the full collection: about 7.9%.
HCMV inh: inhibitors of human cytomegalovirus. AID 1259415. 410,000 tested, 4.5% active. activity change, negative = inhibition, % at 57.5 µM. HFF cells, HCMV-luciferase reporter, 72 h; stronger effect = lower value; in the data active means activity change below about -60%; inconclusive means no clear call, values can overlap the other calls; inactive means above about -39%
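Screen run at 2 compound doses on HFFs infected with reporter HCMV, MOI 1 PFU/cell. Luciferase activity from cell lysates at 72 h post infection gave inhibition relative to buffer-only and Salinomycin wells.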
FMDV antiviral: antivirals against foot and mouth disease virus; 410,000 tested, 1.2% active; Potency, µM (series often up to 57.9 µM), inactives show at the top dose activity change, negative = inhibition, usual class: inhibitors; FMDV antiviral cell-based qHTS; calls by dose curve; tested in HEK293T cells; further: read-out not given here; potency means the concentration at half of the fitted maximal effect; nearly all actives have a fitted effect of over 45% in size
LASV entry inh: blocks Lassa virus binding to or entry into cells; Lassa virus pseudotype entry inhibition, cell reporter; Potency, µM (titrated, usually from 37.9 µM), without a hit: at the highest dose activity change, negative = inhibition, actives largely listed as inhibitors; 300,000 tested, 1.2% active; AID 540256; calls by dose curve; tested in HEK293 cells; further: potency means the concentration at half of the fitted maximal effect; nearly all actives have a fitted effect of over 50% in size
MARV entry inh: blocks Marburg virus binding to or entry into cells; Marburg virus pseudotyped entry inhibition, cell reporter; Potency, µM (highest dose often 37.8 µM), without a hit: at the highest dose activity change, negative = inhibition, hits mostly inhibitors; 300,000 tested, 1.8% active; AID 540276; calls by dose curve; tested in HEK293 cells; further: potency means the concentration at half of the fitted maximal effect
HCV inhibitor: blocks hepatitis C virus. 340,000 tested, 3.4% active. Huh7.5.1 HCVcc-Cre infection, luciferase reporter, 44 h. Potency, µM (top dose mostly 41.8 µM), inactives show top-dose activity change, negative = inhibition, hits mostly inhibitors; active means well fitted inhibition curve with a large enough effect; inconclusive means small, poorly fitted or top-dose-only effect, or another doubt; inactive means no such curve, though single readings can be large or run the other way; further: potency means the concentration at half of the fitted maximal effect
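Cells seeded at 1,000/well and cultured 4 h, then compounds added followed by HCVcc-Cre virus (~0.5 moi). After 44 h further culture, luciferase substrate was added, plates held 15 min at room temperature, and luminescence read for 15 sec.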
Active calls of the source: *; ? = inconclusive; nt = no result shown; [ ] = another dose, or the depositor's remark. On the % scale 0 is the no-effect control and ±100 the full control effect.

SMILES	HCMV inh	FMDV antiviral	LASV entry inh	MARV entry inh	HCV inhibitor
CCNc1nc(NC(C)C)nc(N(C#N)[C@@H](C)C(=O)N(C)C)n1	nt	nt	nt	6.0%	nt
Cc1cc(C(=O)NCC2CCC3(CCN(Cc4cccc(F)c4F)CC3)O2)n(C)n1 (stereo not given)	nt	-28.6%	nt	nt	nt
CCOC(=O)c1cc(-c2ccccc2)n(CCC(=O)Nc2ccc(Cl)c(C(F)(F)F)c2)c1C	0.0	39.8µM*	-24.7%[46.1 µM]	nt	nt
COCCNc1nc2cc(-c3ccccc3OC)sc2c(=O)n1C	31.8	-7.5%	nt	nt	nt
Cc1ccc(C(=O)c2ccccc2C(=O)OCC(=O)NCCc2ccccc2)cc1	-67.4*	0.0%	-24.9%	?	-27.9%
C=C1CCC2[C@](C)(CO)[C@H](O)CC[C@@]2(C)[C@@H]1C/C=C1\C(=O)OC[C@H]1O (stereo not given in full)	-107.0*	?	nt	nt	?
Cc1ccc(NC(=O)Cn2cc(C(=O)c3ccco3)c3ccccc32)c(C)c1	-73.5*	-25.4%	?	nt	nt
O=C(c1cnccn1)N1CC(=O)N2[C@@H](CO)[C@H](c3ccc(Br)cc3)[C@@H]2C1	-22.9	nt	nt	nt	nt
Oc1ccc(-c2n[nH]c(C(F)(F)F)c2-c2ccccc2)c(O)c1	-81.7*	20µM*	?	?	5.62µM*
O=C(Cc1c[nH]c2ccccc12)N1CCN(S(=O)(=O)c2cccc(Cl)c2Cl)CC1	44.2	?	nt	nt	19.1%
Cc1cccc(/C=C2\Sc3ccc(C(=O)NCC4CCCO4)cc3N(C)C2=O)c1 (stereo not given)	-27.0	-25.3%	?	7.08µM*	?
CC(C)CNC(=O)c1cc([N+](=O)[O-])ccc1N1CCCCC1	?	-5.4%	1.2%	0.6%	-16.2%
COc1cccc(CNc2nc3ccccc3n2CCN2CCCCC2)c1OC	66.1	-22.9%	?	11.2µM*	-4.3%
COCCN1C(=O)N[C@@H](c2cccc(C(F)(F)F)c2)C(C(C)=O)=C1C	nt	nt	nt	11.2%[14.2 µM]	nt
Cc1ccc(N2CCN(c3ncccc3[N+](=O)[O-])CC2)c(C)c1	-29.9	-15.5%	?	?	?
CCC[C@H]1[C@@H](NS(=O)(=O)c2cccs2)CC[C@@]23CCCN2C(=O)CCC[C@@H]13	-4.6	nt	nt	nt	nt
CCOC(=O)C1CCN(C(=O)COc2ccc(N(C)S(=O)(=O)c3ccc(C)cc3)cc2)CC1	-102.4*	-19.6%	0.3%	-3.5%[14.2 µM]	-9.6%
O=C(Cn1cc(C(=O)c2ccco2)c2ccccc21)NC1CCCC1	57.2	-8.7%	0.3%	-7.8%	?
CN(C)S(=O)(=O)c1cccc(NC(=O)c2ccc(COc3ccccc3)cc2)c1	nt	25.1µM*	?	8.91µM*	10µM*
CCOc1ccc(/C=C2/Sc3ccc(C(=O)NCC4CCCO4)cc3N(C)C2=O)cc1OC (stereo not given)	4.5	?	nt	nt	?
CCCCOc1ccc(C(=O)NCC(=O)N2CCN(Cc3ccc4c(c3)OCO4)CC2)cc1	-68.4*	0.0%	0.0%	-20.5%	?
COc1ccc2[nH]c3c(c2c1)CCN1C(=O)C(CC(=O)NCc2ccco2)C[C@H](C(=O)N2CCCCC2)[C@@]31CCc1ccccc1 (stereo not given in full)	-33.6	-3.7%	nt	0.3%	0.562µM*
COc1ccc(CN2C(=O)NC(=O)/C(=C\c3ccco3)C2=O)cc1	-15.9	-29.3%	28.4%[46.1 µM]	-1.8%[46.1 µM]	17.6%
COc1ccc(CCNC(=O)C2CCN(C(=O)NC3CCCCC3)CC2)cc1	8.4	-14.9%	-1.0%	-0.9%	7.9%
CN(CC(=O)Nc1ccccc1Cl)C(=O)c1cccc(S(=O)(=O)N2CCN(c3ccccc3)CC2)c1	-77.3*	?	?	?	?
SMILES	HCMV inh	FMDV antiviral	LASV entry inh	MARV entry inh	HCV inhibitor
O=C(/C=C/c1cccc(C(F)(F)F)c1)Nc1cccc(C(F)(F)F)c1	-99.1*	-54.1%	?	?	?
NC(N)=Nc1nc(-c2ccccc2)c2ccccc2n1	-94.8*	-11.0%	-22.9%[46.1 µM]	?	-25.6%
Cc1cc(C)c(NC(=O)CN(C)C(=O)c2ccc(OCc3ccccc3)cc2)c(C)c1	11.2	15.6%	nt	nt	18.4%
CCCc1c(Cc2cccc(F)c2)ncn1CCc1ccccc1OC	-61.1*	nt	nt	nt	nt
CCCSc1nc(-n2ncc(C#N)c2N)c2c3c(sc2n1)CCC(C)C3 (stereo not given)	-6.6	-18.9%	2.0%	?	14.1µM*
O=C(COC(=O)c1cc([N+](=O)[O-])ccc1N1CCOCC1)Nc1ccccc1OC(F)F	1.6	-9.0%	?	-13.3%	?
CCOC(=O)c1ccc(NC(=O)CC2Nc3cc(C)c(C)cc3NC2=O)cc1 (stereo not given)	-15.2	0.1%	-4.8%[46.1 µM]	0.9%[46.1 µM]	nt
Cc1cccc(/C=N/NC(=O)c2cccc([N+](=O)[O-])c2)n1	-22.7	-14.9%	22.4%[46.1 µM]	6.0%[46.1 µM]	-12.4%
COc1ccc(C(=O)/C=C/c2ccc(O)cc2)c(O)c1C/C=C(\C)CCC=C(C)C	-105.4*	?	nt	nt	?
Cc1c(Cl)cccc1NC(=O)CCCn1nc(C)c2sc3ccccc3c2c1=O	28.0	-16.9%	-4.2%[46.1 µM]	-6.8%[46.1 µM]	nt
COC(=O)C1C(c2ccccc2)C(C(=O)OCc2ccco2)C1c1ccccc1 (stereo not given)	10.3	-13.1%	?	20.6µM*	?
CCCSc1cc(N2CCCC2)nc(-c2ccccc2)n1	-0.6	-3.8%	9.4%	-4.4%	-18.2%
C=C(C)C(=O)Oc1ccc(N=Nc2ccc(C)cc2)ccc1=O	-0.2	?	?	?	11.2µM*
COc1ccc(OC(C)C(=O)N(C)Cc2nc(-c3ccc(OC)cc3)no2)cc1 (stereo not given)	-64.5*	?	-24.4%	-11.2%[46.1 µM]	?
CCOC(=O)c1cccnc1SCC(=O)N(CC)c1cccc(C)c1	?	-17.7%	-2.9%[46.1 µM]	-5.0%	?
c1ccc(CNc2ncncc2-c2ccc3c(c2)OCO3)cc1	nt	-1.4%	nt	nt	nt
COc1ccc(C(=O)Nc2ccnn2C2CCN(Cc3ccc4nonc4c3)CC2)cc1	-94.0*	-23.7%	nt	nt	-29.1%
c1ccc(-c2cn3c(n2)-c2ccccc2C3)cc1	14.2	-70.0%	4.47µM*	?	10.8%
O=C(Nc1ccc(CN2CCOCC2)cc1)c1ccc(-c2cccc(Cl)c2)o1	-85.5*	35.5µM*	-26.2%	?	?
CC(C)c1cc(C(C)C)c(S(=O)(=O)NC(c2ccccn2)C23CC2C3)c(C(C)C)c1 (stereo not given)	-3.5	3.6%	nt	nt	nt
C[C@]12C=CC(=O)C=C1CCC1C2=CC[C@]2(C)[C@@H](C(=O)CN3CCN(c4cc(N5CCCC5)nc(N5CCCC5)n4)CC3)CC[C@@H]12 (stereo not given in full)	nt	nt	nt	5.62µM*	nt
CCCNc1c(NC(=O)C2CCC(C)CC2)c(=O)oc2ccccc12 (stereo not given)	-37.7	-4.5%	nt	nt	7.9%
COc1ccc(C)cc1NC(=O)CSc1nc(=O)n(Cc2ccncc2)c2c1CCC2	-103.1*	0.0%	4.9%[46.1 µM]	nt	nt
COc1ccc(-n2c(=S)[nH]c3ccccc3c2=S)cc1	-64.2*	32.9%	nt	nt	-0.6%
CNc1ncnc2c1ncn2[C@@H]1O[C@H](CO)[C@@H](O)[C@H]1O	-37.7	-22.0%	?	4.9%	-19.6%
CN(Cc1cn(C)nc1-c1ccc(Oc2ccccc2)cc1)Cc1cnc2ccccn12	0.0	11.2µM*	nt	nt	?

From PubChem
